High-throughput results: PubChem BioAssay, several laboratories
PostGolgi yeast: growth inhibition of a yeast mutant, post-Golgi transport screen; post-Golgi transport phenotypic cell assay; inhibition, % at 10 µM; 98,000 compounds, 0.9% hits; AID 739;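 further: yeast cells grown in 1536-well plates; yeast grown about 18 h at 30C before absorbance read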
PostGolgi ctrl: growth of the yeast control strain, post-Golgi counter-screen | 98,000 compounds, 5% hits | inhibition, % at 10 µM | efflux-deficient yeast background strain, growth absorbance A615, 16 h
CYP2C19 activ: activators of human cytochrome P450 2C19. P33261. recombinant CYP2C19, luciferin-H EGE luminescence; stronger effect = higher value; 0 = fully inhibited enzyme, 1 = untreated enzyme. activation factor at 5 µM. 96,000 tested, under 10 active. AID 1025;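 active means activation factor of at least 2 at 5 µM in the primary screen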
CYP2C19 inh: blocks human cytochrome P450 2C19 | P33261 | CYP2C19 Supersomes, luciferin-H EGE luminescence, 30 min | inhibition, % at 5 µM | 96,000 compounds, 21% hits | AID 778;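 active means CYP2C19 inhibition above a set limit at 5 µM in the primary screen, cut at about 50% in these data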
CYP2C9 inhib: inhibitors of human CYP2C9; P11712; CYP2C9 Supersomes, luciferin-H conversion, luminescence; inhibition, % at 5 µM; 96,000 compounds, 20% hits; AID 777;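 active means blocking of liver enzyme CYP2C9 beyond about 50% at 5 µM, limit read from the data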
Target sequence (P11712 whole entry, looked up): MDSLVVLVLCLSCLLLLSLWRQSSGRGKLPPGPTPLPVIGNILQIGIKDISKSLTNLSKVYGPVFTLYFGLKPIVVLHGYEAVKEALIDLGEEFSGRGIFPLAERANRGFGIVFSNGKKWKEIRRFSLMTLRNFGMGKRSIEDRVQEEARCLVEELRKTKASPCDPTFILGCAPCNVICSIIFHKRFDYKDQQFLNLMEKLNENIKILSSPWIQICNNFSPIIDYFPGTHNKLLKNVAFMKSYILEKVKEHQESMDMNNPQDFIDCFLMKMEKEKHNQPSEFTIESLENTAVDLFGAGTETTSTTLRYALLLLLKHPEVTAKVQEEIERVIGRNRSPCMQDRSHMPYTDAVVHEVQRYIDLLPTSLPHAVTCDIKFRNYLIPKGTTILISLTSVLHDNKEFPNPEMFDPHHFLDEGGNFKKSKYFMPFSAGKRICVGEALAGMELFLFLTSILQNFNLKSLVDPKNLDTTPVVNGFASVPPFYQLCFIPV
CYP2C9 activ: increases human cytochrome P450 2C9 activity; 96,000 compounds, 1.4% hits; recombinant CYP2C9, luciferin-H conversion, luminescence; stronger effect = higher value; factor 1 = untreated enzyme, 0 = blocked; activation factor at 5 µM; P11712; AID 1024;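 active means activation factor of 2 or more for CYP2C9 at a 5 µM dose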
Large screens that a line does not name were inactive. Compounds with a hit are over-represented: about 32% of the library has one in this group of screens. Unless noted, no stated cut-off is given here; in the data, active means inhibition above about 30%; inactive means the rest.

CCOc1ccc2nc(NC(=O)CSc3nc(SC)ns3)sc2c1	none
CC1CCN(C(=O)COC(=O)c2ccc(Br)o2)CC1	CYP2C19 inh 60
CC(C)COC(=O)CCn1[nH]c(=O)c2ccccc2c1=O	none
CC(C)CC(OC(=O)c1cccs1)C(=O)NCC1CCCO1 (stereo not given)	CYP2C19 inh 58.0, CYP2C9 inhib 84.0
CCCCNS(=O)(=O)c1ccc2nc(SCC(=O)Nc3sccc3C#N)[nH]c2c1	CYP2C19 inh 69, CYP2C9 inhib 97
CN(C)S(=O)(=O)c1ccc(Cl)c(C(=O)NCc2ccco2)c1	none
O=C(Cc1ccc2c(c1)OCCO2)c1c(O)cc(O)cc1O	CYP2C19 inh 93.7, CYP2C9 inhib 95.9
COc1ccc(Cc2nnc(SCC(=O)N3CCc4ccccc4C3)o2)cc1	none
CC(=O)c1ccc(N2CCN(C(=O)c3ccc(Br)cc3)CC2)c(F)c1	PostGolgi yeast 87, PostGolgi ctrl 54
CC1CCCN(c2oc(-c3cccc4ccccc34)nc2C#N)C1 (stereo not given)	none
NC(=O)NCc1cccc(Cl)c1	none
CCc1nnc2n1N=C(c1ccc(-c3cc(Cl)ccc3Cl)o1)CS2	none
Cn1nc(CC(=O)Nc2ccc3c(c2)OCCO3)c2ccccc2c1=O	none
CCC1Sc2ccccc2N(CC(=O)NCc2ccccc2OC)C1=O (stereo not given)	none
Cc1nn(-c2ccc(Cl)cc2)c2sc(C(=O)N3CCN(c4ccccn4)CC3)cc12	none
CCOc1ccc2nc(NS(=O)(=O)c3ccc4c(c3)n(C)c(=O)n4C)sc2c1	CYP2C9 inhib 98
COc1cc2c(cc1NC(=O)CCCCCN1C(=O)CCC1=O)oc1ccccc12	none
Cc1cccc(Oc2nc(-c3ccccc3)cc(C)c2S(C)(=O)=O)c1C	CYP2C19 inh 63, CYP2C9 inhib 93
CCN(C1CCCCC1)S(=O)(=O)c1ccc(S(=O)(=O)NCc2ccncc2)cc1	CYP2C19 inh 84, CYP2C9 inhib 100
CCOC(=O)N1CCN(S(=O)(=O)c2ccc3c(c2)OCC(=O)N3)CC1	none
c1ccc(COc2ccc(Oc3nc(N4CCCCC4)nc(N4CCOCC4)n3)nn2)cc1	CYP2C19 inh 88, CYP2C9 inhib 59
Cc1cc(C)c(S(=O)(=O)c2ccccc2)c(OC(=O)c2ccc(Cl)cc2Cl)n1	none
Cc1ccc2cc(CN(Cc3cccs3)Cc3nnnn3CC3CCCO3)c(=O)[nH]c2c1C (stereo not given)	CYP2C19 inh 56
CCSc1nc(-c2ccc(OC)cc2)n(-c2nc3ccccc3s2)n1	CYP2C9 inhib 54.5
COc1ccc(OC)c(NC(=O)C2=C(C)Nc3ncnn3C2c2cccs2)c1 (stereo not given)	none
CN1C(=O)C(CC(=O)Nc2ccc(F)cc2)N(CCCc2ccccc2)C1=S (stereo not given)	CYP2C19 inh 60.5, CYP2C9 inhib 89.0
NS(=O)(=O)c1ccc(CCNC(=O)c2ccccc2F)cc1	none
Cc1nn(C(C)(C)C)c(OC(=O)c2ccc3c(c2)OCO3)c1S(=O)(=O)c1ccccc1	PostGolgi ctrl 36.5, CYP2C19 inh 61.9, CYP2C9 inhib 82.9
Cc1c(C)n(CC(O)CN2CCCCCC2)c2ccccc12 (stereo not given)	CYP2C19 inh 72
CCOC(=O)c1cc2cc(OC)ccc2[nH]1	none
C=CCOc1ccc(/C(CC)=N/O)c(OC)c1	none
COc1cccc(C2CC(c3ccccc3OC)n3nc(N)nc3N2)c1 (stereo not given)	CYP2C19 inh 63
COCCNc1cc(C)nc2c3c(C)cc(C)nc3nn12	PostGolgi yeast 47
COCCn1c(=S)[nH]c2cc(C(=O)N3CCN(c4ccc(F)cc4)CC3)ccc2c1=O	none
Cc1ccc(S(=O)(=O)N2CCN(C(=O)CSC3CCCC3)CC2)c(C)c1	CYP2C19 inh 76
CC(C)CC(=O)c1c[nH]c(C(=O)NCCCN2CCOCC2)c1	none
COC(=O)C1=C(CSc2nccn2C)NC(=O)NC1c1cc(C)ccc1C (stereo not given)	none
CCCOC(=O)c1ccc(Oc2c(-c3ccc(OCC)cc3O)n[nH]c2C)cc1	CYP2C19 inh 84.1, CYP2C9 inhib 98.4
N#CCC(=N)N1CCN(c2ccccc2Cl)CC1	none
CCOC(=O)C1CCN(CC(O)COc2ccc(C(C)=O)cc2)CC1 (stereo not given)	none
COc1ccc(N2CCN(Cc3cc4c(cc3O)CCC4)CC2)cc1	CYP2C9 inhib 92.5
COc1cc2[nH]c(=O)n(CCCCCC(=O)N3CCN(c4ccccc4)CC3)c(=O)c2cc1OC	CYP2C19 inh 79, CYP2C9 inhib 70
COc1cccc2cc(-c3nnc(SCC(=O)NCc4ccccc4)n3C)oc12	none
Cc1ccc(-c2csc3nc(C)n(-n4c(C)ccc4C)c(=O)c23)o1	CYP2C19 inh 79.1
CN1CCN(C(=O)CN(Cc2ccc(Cl)cc2)S(C)(=O)=O)CC1	CYP2C19 inh 69
COc1ccccc1N1CCN(C(=O)CSc2nc3ccccc3[nH]2)CC1	none
COCc1nc2ccccc2n1CCOc1ccccc1OC	CYP2C19 inh 59.6
CC1=CC(C)(C)N(C(=O)C(C)N2C(=O)c3ccccc3C2=O)c2c(C)cc(C)cc21 (stereo not given)	none
COc1ccc2c(C)cc(N3CCN(c4ccc(F)cc4)CC3)nc2c1	CYP2C19 inh 83, CYP2C9 activ 2.3
CCOC(=O)c1cc(C)n(-n2cnnc2)c1C	none
O=C(c1ccc(Cl)cc1)c1cnc2ccccn12	none
CN(C)c1ccc(C(=O)C(O)c2ccc(C(C)(C)C)cc2)cc1 (stereo not given)	none
COC(=O)c1sccc1-c1ccc(C(=O)Nc2cccc(Cl)c2)o1	PostGolgi ctrl 45.7, CYP2C9 inhib 72.0
CCSc1nncn1/N=C/c1ccc(OC)c(OC)c1	none
CCOC(=O)/C(N)=C/c1ncc(C(F)(F)F)cc1Cl	none
N#Cc1cc2c(nc1SCc1ccncc1)CCC2	CYP2C19 inh 100, CYP2C9 inhib 87
COc1ccc(Cl)cc1NC(=O)CN1CCC(n2nnc3cc(F)ccc32)CC1	CYP2C19 inh 76
Cc1ccccc1C(=O)N1CCN(c2ncnc3c2cnn3-c2ccccc2)CC1	none
COc1ccc(/C=C/C(=O)NNc2c(F)c(F)cc(F)c2F)cc1OC	none
COC(=O)C1=C(N)Oc2cc(C)n(Cc3cccnc3)c(=O)c2C1c1ccccc1OC (stereo not given)	none
NC(=O)c1cc(-c2ccccc2)nc(N2CCCCCC2)n1	PostGolgi ctrl 37
c1csc(-c2csc3nc(CN4CCOCC4)nc(NCc4ccc5c(c4)OCO5)c23)c1	CYP2C19 inh 79, CYP2C9 inhib 84
COc1ccc(C(=O)COC(=O)[C@H](C)Nc2ccc(C(F)(F)F)cc2[N+](=O)[O-])cc1	CYP2C9 inhib 75.1
COc1cccc(C2C(C(C)=O)=C(O)C(=O)N2Cc2ccco2)c1 (stereo not given)	none
O=Cc1cn(-c2ccccc2)nc1-c1cc2cc(O)ccc2oc1=O	CYP2C9 inhib 81
O=C1CC(c2ccncc2)c2cc3c(cc2N1)OCO3 (stereo not given)	CYP2C9 inhib 68.0
C=CCSc1nnc2nc3c(nn12)c1cc(C)ccc1n3CC=C	CYP2C9 inhib 55.7
